# Records with an inconclusive call do not appear. The source made the active and inactive calls. The call rests on the fitted dose curve; in most records, active means well fitted inhibition curve with a large enough effect; inconclusive means small, poorly fitted or top-dose-only effect; inactive means no such curve, though single readings can be large or run the other way.
# Legend:
# [1] = test system: Zika virus NS2B-NS3 protease (unlinked complex); test: Primary screen GU Rhodamine qHTS for Zika virus inhibitors: Unlinked NS2B-NS3 protease assay (AID 1347159); further: nearly all actives have a fitted effect of over 60% in size
# In short: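 Noncovalent NS2B hydrophilic domain–NS3 protease domain complex (25 nM) preincubated 15 min at room temperature with compounds (up to 114 microM) in 10 mM Tris-HCl pH 8.0, 0.01% Tween 20; 1.5 microM Rhodamine110 substrate added, fluorescence change over 15 min fitted to Hill equation.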
# [2] = test system: Zika virus NS2B-NS3 protease (linked construct); test: Primary screen NINDS Rhodamine qHTS for Zika virus inhibitors (AID 1347160); conditions: outcome: dose series up to 57.1 µM; further: nearly all actives have a fitted effect of over 55% in size
# In short: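 Purified linked NS2B-NS3 protease (NS2B hydrophilic domain joined to NS3 protease by flexible linker), 25 nM in 10 mM Tris-HCl pH 8.0, 0.01% Tween 20. Compounds titrated, 15 min preincubation at room temperature; 1.5 microM Rhodamine110 substrate, FITC fluorescence change over 15 min.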
SMILES,outcome [1],outcome [2]
C#C[C@]1(OC(C)=O)CC[C@H]2[C@@H]3CCC4=C[C@@H](OC(C)=O)CC[C@@H]4[C@H]3CC[C@@]21C,inactive,inactive
CC(=O)O[C@]1(C(C)=O)CC[C@H]2[C@@H]3C[C@H](C)C4=CC(=O)CC[C@]4(C)[C@H]3CC[C@@]21C,inactive,inactive
CN1CCN(C(c2ccccc2)c2ccccc2)CC1,inactive,inactive
COC(=O)C1=C(C)NC(C)=C(C(=O)O[C@@H]2CCCN(Cc3ccccc3)C2)[C@@H]1c1cccc([N+](=O)[O-])c1,inactive,inactive
COc1cccc(OC)c1C(=O)N[C@@H]1C(=O)N2[C@@H]1SC(C)(C)[C@@H]2C(=O)O,–,inactive
CN1C(CCl)Nc2cc(Cl)c(S(N)(=O)=O)cc2S1(=O)=O (centres undefined),inactive,inactive
O=C(OCCOCCO)c1ccccc1Nc1cccc(C(F)(F)F)c1,inactive,inactive
CC(CCc1ccccc1)NCC(O)c1ccc(O)c(C(N)=O)c1 (centres undefined),inactive,inactive
CC(=O)OCC(=O)[C@@]1(O)CC[C@H]2[C@@H]3CCC4=CC(=O)C=C[C@]4(C)[C@H]3[C@@H](O)C[C@@]21C,inactive,inactive
CC(C)n1nc(-c2cc3cc(O)ccc3[nH]2)c2c(N)ncnc21,inactive,inactive
Cc1ccc(Nc2c(F)cccc2Cl)c(CC(=O)O)c1,inactive,–
Cc1ccccc1C(=O)Nc1ccc(C(=O)N2CCCC(N(C)C)c3ccccc32)cc1 (centres undefined),inactive,inactive
COc1ccc(CN2CCN(C(c3ccc(F)cc3)c3ccc(F)cc3)CC2)c(OC)c1OC,inactive,inactive

# — PubChem BioAssay (NCATS)
